Results reported in PubChem BioAssay AID488890 (Southern Research Specialized Biocontainment Screening …, 2010).
Screen size: about 320,000 compounds; about 1,300 (0.41%) were called active. About 3% were inconclusive and are not listed. How the calls were made is not given here. These entries were drawn from the full list. Measured potencies and affinities stand elsewhere.

Assay: growth inhibition of non-replicating M. tuberculosis (AID 488890);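 further: plate controls were DMSO cells for no effect and high antibiotic wells for full effect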
Conditions: Mycobacterium tuberculosis non-replicating, at 25 µM, stronger effect = higher value

Q: With `O=C1CN(C(=O)c2cccc(Br)c2)c2ccccc2N1` as the compound, how does the inhibition read?
A: Its inhibition is -8.78%.

Q: Which inhibition does the source give for `Cc1nnc(NC(=O)CCC(=O)N2CCN(CCOc3cccc4ccccc34)CC2)s1` here?
A: The inhibition was 16.7%.

Q: With `CCCCOC(=O)Nc1cc(C(=O)OC)ccc1C(=O)OC` as the compound, how does the inhibition read?
A: The inhibition was 18.2%.

Q: Which inhibition does the source give for `N#Cc1ccc(OCC(=O)Nc2nc(-c3ccncc3)cs2)cc1` here?
A: Its inhibition is 10%.

Q: With `Cc1c([N+](=O)[O-])c([N+](=O)[O-])nn1CC(=O)NCc1cccnc1` as the compound, how does the inhibition read?
A: Its inhibition is 6.05%.

Q: With `Cn1c(=O)c2c(SCCN3CCOCC3)nc(C3CCCC3)nc2n(C)c1=O` as the compound, how does the inhibition read?
A: The inhibition was 19.1%.

Q: For `COc1cc(C(=O)N/N=C/c2ccsc2C)cc(OC)c1OC`, which inhibition is on record?
A: The inhibition was 0.65%.

Q: For `CCOc1ccc(C(=O)N/N=C/c2cc([N+](=O)[O-])cs2)cc1`, which inhibition is on record?
A: Its inhibition is 69.5%.

Q: For `CCOc1ccc(CC(=O)OCc2cc(=O)n3cc(Br)ccc3n2)cc1`, which inhibition is on record?
A: Its inhibition is 50.5%.

Q: Which inhibition does the source give for `COc1ccc(CC(=O)OCc2cc(=O)n3cc(Br)ccc3n2)cc1OC` here?
A: Its inhibition is 13.9%.

Q: Which inhibition does the source give for `O=C(OCc1nnc(-c2ccccc2)o1)c1ccccc1` here?
A: Its inhibition is 73.8%.

Q: Which inhibition does the source give for `CCOC(=O)Nc1nc2ccccc2s1` here?
A: The inhibition was -2.43%.

Q: Which inhibition does the source give for `Cc1onc(-c2ccccc2)c1C(=O)OCc1nnc(-c2ccc([N+](=O)[O-])cc2)o1` here?
A: The inhibition was 48%.

Q: Which inhibition does the source give for `CCOC(=O)c1cccc(COC(=O)c2cccc(-c3nnc(-c4ccccc4)o3)c2)c1` here?
A: The inhibition was 18.4%.

Q: With `CCOC(=O)c1ccc(Cn2c(-c3ccccc3)nnc2-c2ccccc2)o1` as the compound, how does the inhibition read?
A: Its inhibition is 11.2%.

Q: For `O=C(OCc1nnc(-c2ccccc2)o1)c1cccnc1Cl`, which inhibition is on record?
A: The inhibition was 6.83%.

Q: With `O=C(OCc1nnc(-c2ccccc2)o1)c1ccc([N+](=O)[O-])o1` as the compound, how does the inhibition read?
A: Its inhibition is 64.9%.

Q: Which inhibition does the source give for `CC(=O)OCc1nc2ccccc2s1` here?
A: Its inhibition is -0.84%.

Q: For `Cc1cc(C(=O)CSc2nc3ccc(Cl)cc3[nH]2)c(C)n1Cc1ccco1`, which inhibition is on record?
A: Its inhibition is 13.9%.

Q: For `COc1ccc(CN2C(=O)c3cccnc3C2Nc2ccc(C)cc2)cc1` (configuration not stated), which inhibition is on record?
A: Its inhibition is 27%.

Q: With `CN(CC(=O)NCc1ccccc1Cl)S(=O)(=O)c1ccc2c(c1)n(C)c(=O)c(=O)n2C` as the compound, how does the inhibition read?
A: The inhibition was -4.13%.

Q: For `CCOC(=O)CC(=O)COc1nc2cc3c(nc2o1)CCCC3`, which inhibition is on record?
A: Its inhibition is -11.4%.

Q: Which inhibition does the source give for `NCCCC[C@H](NC(=O)C1CCNCC1)c1nnc(CN)o1` here?
A: The inhibition was -30.9%.

Q: Which inhibition does the source give for `CCC/C(=C1/c2ccccc2C(=O)N1c1ccccc1)c1cnc(OC)nc1` here?
A: The inhibition was 24.1%.

Q: For `COc1ccc(CN2CCN(c3ccccc3OC)CC2)cc1OC`, which inhibition is on record?
A: The inhibition was -6.29%.

Q: Which inhibition does the source give for `Nc1ccc(C(=O)OCc2nc3ccccc3s2)cc1` here?
A: Its inhibition is 68.4%.

Q: With `O=C(COC(=O)c1ccc(Br)o1)Nc1nc2ccccc2s1` as the compound, how does the inhibition read?
A: The inhibition was 71.5%.

Q: Which inhibition does the source give for `COc1ccc(C2=NOC(C(=O)N(C)Cc3ccccc3)C2)cc1` (configuration not stated) here?
A: Its inhibition is 48.3%.

Q: For `O=C(c1ccc(F)cc1)C(Cc1ccccc1)N1CCCCC1` (configuration not stated), which inhibition is on record?
A: Its inhibition is 63.6%.

Q: With `Cc1ccn2c(=O)cc(C)nc2c1` as the compound, how does the inhibition read?
A: Its inhibition is 4.9%.

Q: With `Cc1cc(=O)n2ccsc2n1` as the compound, how does the inhibition read?
A: The inhibition was 0.97%.

Q: For `CCOc1ccc(N(CC(=O)N2CCN(c3ccc(F)cc3)CC2)S(=O)(=O)c2c(C)noc2C)cc1`, which inhibition is on record?
A: The inhibition was 21.6%.

Q: With `Cn1nc([N+](=O)[O-])nc1Sc1nnc(-c2ccccc2)o1` as the compound, how does the inhibition read?
A: The inhibition was 78%.

Q: For `COC(=O)CSc1nnc(-c2ccccc2OC)o1`, which inhibition is on record?
A: Its inhibition is 77.4%.

Q: With `CCCOc1ccc(N2CC(C(=O)NC(C)C)CC2=O)cc1` (configuration not stated) as the compound, how does the inhibition read?
A: Its inhibition is -9.57%.

Q: Which inhibition does the source give for `CCC(=Nc1cccc(C(F)(F)F)c1)c1c(O)n(C)c(=O)n(C)c1=O` here?
A: The inhibition was -2.54%.

Q: For `CCC(=Nc1ccc2c(c1)CCC2)c1c(O)n(C)c(=O)n(C)c1=O`, which inhibition is on record?
A: Its inhibition is 7.71%.

Q: For `COc1cccc(OC)c1C(=O)OCC(=O)N1CC(C)CC(C)C1` (configuration not stated), which inhibition is on record?
A: The inhibition was -15.5%.

Q: With `Cc1nc2ccccc2c(=O)n1/N=C/c1c(O)ccc2ccccc12` as the compound, how does the inhibition read?
A: Its inhibition is 40.6%.

Q: Which inhibition does the source give for `Cc1nnc(C)n1/N=C/c1c(O)ccc2ccccc12` here?
A: Its inhibition is 3.2%.

Q: For `Fc1cccc(Nc2cc(-n3cccn3)ncn2)c1`, which inhibition is on record?
A: The inhibition was 21.4%.

Q: For `CN(Cc1cccs1)S(=O)(=O)c1ccc(Cl)cc1F`, which inhibition is on record?
A: The inhibition was 44.2%.

Q: For `Oc1oc(-c2ccco2)nc1C=Nc1ccccc1`, which inhibition is on record?
A: Its inhibition is 17%.

Q: Which inhibition does the source give for `Cc1ccc(N=Cc2nc(-c3ccco3)oc2O)cc1` here?
A: Its inhibition is 73.2%.

Q: With `CC(C)(O)C#Cc1ccc(CN2CCN(C3CCCCC3)C(CCO)C2)s1` (configuration not stated) as the compound, how does the inhibition read?
A: Its inhibition is 11.2%.

Q: For `CCN(CC)CCOC(=O)/C=C/c1ccccc1OC`, which inhibition is on record?
A: Its inhibition is -10.5%.

Q: Which inhibition does the source give for `COc1ccc(NC(=O)Nc2ccccc2F)c(C)c1` here?
A: The inhibition was 20.6%.

Q: For `COc1ccc(C)cc1Nc1n[n+](-c2ccccc2)c(-c2ccc(SC)cc2)s1`, which inhibition is on record?
A: Its inhibition is 76.9%.

Q: For `CCOc1cc(-c2sc(Nc3ccc(CC)cc3)n[n+]2-c2ccccc2)ccc1OC`, which inhibition is on record?
A: The inhibition was 63.8%.

Q: With `Oc1cc2c(cc1CN1CCN(c3ncccn3)CC1)OCO2` as the compound, how does the inhibition read?
A: Its inhibition is 8.73%.

Q: With `C=CCNc1oc(-c2cccs2)nc1C#N` as the compound, how does the inhibition read?
A: The inhibition was -2.7%.

Q: Which inhibition does the source give for `N#Cc1nc(-c2cccs2)oc1NCc1ccccc1` here?
A: The inhibition was 29.7%.

Q: For `CC1CCCC(NS(=O)(=O)c2cc3c(cc2Cl)NC(=O)CO3)C1C` (configuration not stated), which inhibition is on record?
A: Its inhibition is 31.5%.

Q: For `Cc1ccc(C2(C)NC(=O)N(CC(=O)N(C)CC(=O)Nc3cccc4ccccc34)C2=O)cc1` (configuration not stated), which inhibition is on record?
A: Its inhibition is 7.1%.

Q: Which inhibition does the source give for `COc1ccc(C2=NCC(=S)Nc3ccc(Cl)cc32)cc1OC` here?
A: The inhibition was -21%.

Q: For `O=C1CN=C(c2ccccc2)c2cc(Cl)ccc2N1`, which inhibition is on record?
A: The inhibition was 5.86%.

Q: Which inhibition does the source give for `O=C(CN1C(=O)C(=O)N(CCC2=CCCCC2)C1=O)Nc1ccc(F)cc1F` here?
A: Its inhibition is 8.84%.

Q: For `Cc1nc2ccccc2nc1OCC(=O)Nc1cc(C(F)(F)F)ccc1N1CCOCC1`, which inhibition is on record?
A: The inhibition was 5.99%.

Q: With `CN(C)/C=C1/OC(=O)C(C#N)=C1c1ccc(Cl)cc1` as the compound, how does the inhibition read?
A: Its inhibition is -0.58%.

Q: With `O=C1O/C(=C/c2ccccc2)c2ccccc21` as the compound, how does the inhibition read?
A: Its inhibition is -7.13%.

Q: For `COc1cc(/C=C/[N+](=O)[O-])ccc1OC(=O)c1cc2ccccc2oc1=O`, which inhibition is on record?
A: Its inhibition is 37.8%.

Q: For `COc1ccc(N(CC(=O)Nc2ccccc2C)S(=O)(=O)c2c(C)[nH]c(=O)[nH]c2=O)cc1`, which inhibition is on record?
A: Its inhibition is 8.99%.

Q: Which inhibition does the source give for `CC(C)NC(=O)Cn1c(SCC(=O)c2ccc(F)cc2)nc2ccccc21` here?
A: Its inhibition is 7.83%.

Q: Which inhibition does the source give for `CN=C1NN=C(c2cc(C)n(-c3ccc(Cl)cc3)c2C)CS1` here?
A: The inhibition was 14.6%.

Q: Which inhibition does the source give for `Cc1cc(C2=NNC(=NC3CC3)SC2)c(C)n1-c1c(C)n(C)n(-c2ccccc2)c1=O` here?
A: The inhibition was 4.63%.

Q: For `CCc1ccc(NS(=O)(=O)c2cc3c4c(c2)CCN4C(=O)CC3)cc1`, which inhibition is on record?
A: Its inhibition is 1.05%.

Q: For `Cc1oc(-c2cccc(Cl)c2)nc1CN1CCCC(C(=O)NCc2ccco2)C1` (configuration not stated), which inhibition is on record?
A: The inhibition was 22.8%.

Q: Which inhibition does the source give for `Cc1[nH]c(=O)[nH]c(=O)c1/C=C/C(=O)O` here?
A: Its inhibition is -4.51%.

Q: Which inhibition does the source give for `Nc1c(C(=O)OCC(=O)NCc2ccccc2)[nH]c(=O)[nH]c1=O` here?
A: Its inhibition is -9.15%.

Q: Which inhibition does the source give for `CCCCn1c(N)c(N(CC(C)C)C(=O)c2ccc(-c3ccc(Cl)cc3)o2)c(=O)[nH]c1=O` here?
A: The inhibition was 74.7%.

Q: For `NS(=O)(=O)c1ccc(-c2ccc(C=C3C(=O)NC(=O)NC3=O)o2)cc1`, which inhibition is on record?
A: The inhibition was 2.79%.

Q: With `CNS(=O)(=O)c1ccc(-c2ccc(C=C3C(=O)NC(=O)NC3=O)o2)cc1` as the compound, how does the inhibition read?
A: Its inhibition is -1.77%.
